PubChem BioAssay
Records with an inconclusive call do not appear. Calls of active or inactive are those of the source.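 How the source made its calls, unless noted: active means viability at or below 30% in both replicate assays; inconclusive means viability at or below 30% in just one of the two assays; inactive means the rest.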

Tests used:
[1] = Her2 expression decrease, cell viability multiplex – SKBR3 breast tumor cells, AlphaScreen, ATP viability, primary screen (AID 461;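 active means Her2 level under about 52% in both replicate screens, with viability over 70% of control, limit read from the data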;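 on Her2 level: lower value means less Her2 protein in the cells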;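 on viability: percent of carrier control wells set as 100% viability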); settings: SKBR3 Her2 protein level, 18-24 h, measured here: SKBR3 viability, ATP luminescence, at 10 µM
[2] = target: Receptor tyrosine-protein kinase erbB-2 (Homo sapiens) (UniProt P04626); assay: as above; settings: 18-24 h, at 10 µM, stronger effect = lower value
[3] = reduced viability of SK-BR-3 breast cancer cells – cell-based, 24 h, human, pilot screen (AID 572;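 active means viability at or below 10% of carrier control in both of two separate runs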;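 further: compound exposure lasted between 18 and 24 h rather than exactly 24 h; 100% = carrier-treated control wells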); settings: SK-BR-3 viability, CellTiter-Glo luminescence, at 10 µM, stronger effect = lower value
[4] = HUVEC growth inhibition – cell-based, human, primary screen (AID 575); settings: HUVEC proliferation, CellTiter-Glo luminescence, 72 h; at 10 µM; stronger effect = lower value;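 further: 100% = median of untreated cell wells with 0.1% DMSO on each plate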
[5] = H69AR cell proliferation blockers – human, duplicate replicates, primary screen (AID 580;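 active means viability at or under a set limit in both replicates, limit being median viability minus 3 SD, cut at about 48% in these data, passing the limit was not always enough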;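 further: 100% = mean luminescence of untreated wells and 0% = no signal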); settings: H69AR lung tumor cells viability, ATP luminescence, 72 h; at 10 µM; stronger effect = lower value
[6] = MRP1 drug-resistance reversers in H69AR cells – cell-based, doxorubicin co-treatment, pilot screen (AID 601;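 active means viability loss from added drug above about 55%, and viability with drug at most 40%, in both replicates, limit read from the data, passing the limit was not always enough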); settings: CellTiter-Glo, 72 h, at 10 µM; for differential viability (reversal): stronger effect = higher value
[7] = yeast transport mutant growth inhibition pilot in 384-well plates, post-Golgi transport modulator project (AID 636; in the data active means inhibition above about 31%); settings: absorbance 615 nm, about 18 h, stronger effect = higher value
[8] = growth suppression of yeast trafficking mutant, preliminary HTS, modulators of trafficking downstream of Golgi apparatus project, 1536-format plate, OD 615 nm (AID 637; in the data active means inhibition above about 30%); settings: yeast transport mutant growth, absorbance 615 nm, 18 h; stronger effect = higher value
[9] = S. cerevisiae growth inhibition in permissive medium (OD615), pilot counter-assay for S. cerevisiae lifespan shortening project, permissive growth control (AID 705;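 active means growth inhibition above 25% in both replicates, a cutoff set 3 SD above the mean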); settings: OD615, 24 h, at 10 µM, stronger effect = higher value
[10] = S. cerevisiae growth inhibition in restrictive medium, OD615, pilot screen, restrictive growth control, yeast lifespan reduction project (AID 706;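 active means growth inhibition above a set limit, 3 SD over mean compound inhibition, in both replicates, cut at about 43% in these data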;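 further: modified DeaD lifespan yeast strain shifted to restrictive glucose medium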); settings: OD615, 48 h, at 10 µM, stronger effect = higher value
[11] = doxorubicin toxicity protection in MRP-1 cells – H69AR cells, CellTiter-Glo, duplicate, MRP-1 activator project, pilot screen (AID 807;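 active means viability increase at or above a cutoff of the median across tested compounds plus 3 SD, cut at about 8.5% in these data, passing the limit was not always enough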;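 further: compound pretreatment 18-22 h then 72 h combined with doxorubicin; 0% = doxorubicin alone and 100% = vehicle without doxorubicin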); settings: H69AR viability with doxorubicin, CellTiter-Glo luminescence; at 10 µM; stronger effect = higher value
[12] = viability of HCT116 without oncogenic beta-catenin – human colon tumor cells, pilot screen (AID 823;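 active means cell viability at or below a set limit in both duplicate runs, the limit being the all-compound median minus 4 SD, cut at about 23% in these data, passing the limit was not always enough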;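 further: 0% = wells killed by 20 µM Hyamine and 100% = untreated DMSO cell wells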); settings: HCT116 beta-catenin knockout viability, CellTiter-Glo, 60 h; at 10 µM; stronger effect = lower value
[13] = RAM pathway blockade in budding yeast – dse1pr::URA3 reporter, 5-FOA selection, pilot screen (AID 869;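 active means inhibition over a set limit, the all-compound mean plus 3 SD, in both replicate runs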;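 further: 0% = DMSO wells with no growth and 100% = 10 µM 1-NA-PP1 with full growth; RAM network block rescues cells from 5-FOA so hits raise OD615 growth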); settings: S. cerevisiae dse1pr::URA3 5-FOA growth, OD615, 2 d; at 10 µM; stronger effect = higher value; strain carries analog-sensitive mutant Cbk1 kinase
[14] = RAM signaling pathway blockade in yeast – S. cerevisiae, Pdr1DBD-CYC8 efflux-inhibited sensitized strain, primary screen (AID 1298;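 active means RAM network inhibition above 8.4% in each of two replicates, 3 SD over the compound average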;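 further: 0% = DMSO untreated cells without growth and 100% = 10 µM 1-NA-PP1 full growth; higher means more yeast growth rescued from 5-FOA killing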); settings: S. cerevisiae cbk1-as DSE1-URA3 strain, 5-FOA growth OD615, 2 d; at 50 µM; stronger effect = higher value
[15] = viability of PTEN-null HCT116 cells – cell-based, HCT116 clonal line, CellTiter-Glo, pilot screen (AID 824;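 active means viability at or below 27.92% in each of two runs, the all-compound median minus 4 SD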;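 further: 0% = 20 µM Hyamine control and 100% = vehicle cell control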); settings: HCT116 PTEN-deleted viability, 60 h, at 10 µM, stronger effect = lower value
[16] = H69AR cells + 2 uM doxorubicin, measured here: viability with 2 uM doxorubicin, stronger effect = lower value
[17] = H69AR cells, compound alone cytotoxicity

Chain of Receptor tyrosine-protein kinase erbB-2 (Homo sapiens) (P04626 whole entry, looked up): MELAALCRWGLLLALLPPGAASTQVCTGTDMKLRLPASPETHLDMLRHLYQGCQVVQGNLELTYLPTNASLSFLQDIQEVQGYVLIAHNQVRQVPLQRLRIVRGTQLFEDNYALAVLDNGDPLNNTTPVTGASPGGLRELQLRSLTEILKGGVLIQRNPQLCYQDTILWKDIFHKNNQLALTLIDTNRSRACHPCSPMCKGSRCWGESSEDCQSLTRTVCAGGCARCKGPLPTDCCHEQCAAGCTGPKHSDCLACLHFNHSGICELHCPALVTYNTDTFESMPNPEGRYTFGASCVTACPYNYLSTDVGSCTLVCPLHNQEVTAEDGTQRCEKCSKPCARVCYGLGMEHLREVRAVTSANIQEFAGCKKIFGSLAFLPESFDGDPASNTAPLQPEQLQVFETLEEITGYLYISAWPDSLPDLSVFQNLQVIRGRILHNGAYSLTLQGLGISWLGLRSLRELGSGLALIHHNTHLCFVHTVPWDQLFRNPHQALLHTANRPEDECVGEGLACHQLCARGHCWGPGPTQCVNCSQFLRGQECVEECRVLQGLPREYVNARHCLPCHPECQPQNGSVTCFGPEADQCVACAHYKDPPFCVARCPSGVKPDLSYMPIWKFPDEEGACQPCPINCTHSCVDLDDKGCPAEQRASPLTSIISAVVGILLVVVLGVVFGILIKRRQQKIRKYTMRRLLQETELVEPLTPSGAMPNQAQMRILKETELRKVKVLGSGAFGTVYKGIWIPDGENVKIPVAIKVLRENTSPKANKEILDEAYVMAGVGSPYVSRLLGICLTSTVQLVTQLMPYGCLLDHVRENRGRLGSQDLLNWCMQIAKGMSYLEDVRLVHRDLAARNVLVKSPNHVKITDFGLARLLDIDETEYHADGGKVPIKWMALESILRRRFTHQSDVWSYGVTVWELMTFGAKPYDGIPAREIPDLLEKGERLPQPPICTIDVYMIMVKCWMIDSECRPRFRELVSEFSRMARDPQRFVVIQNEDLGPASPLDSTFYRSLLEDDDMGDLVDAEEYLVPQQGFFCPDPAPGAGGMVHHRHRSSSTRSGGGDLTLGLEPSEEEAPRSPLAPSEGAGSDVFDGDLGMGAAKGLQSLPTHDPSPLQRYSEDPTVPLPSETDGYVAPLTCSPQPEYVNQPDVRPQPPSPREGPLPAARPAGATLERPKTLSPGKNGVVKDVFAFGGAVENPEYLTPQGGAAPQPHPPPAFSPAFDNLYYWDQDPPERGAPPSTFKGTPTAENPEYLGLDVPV

Row | SMILES | viability [1] [%] | Her2 level [2] | viability [3] | viability [4] | viability [5] | differential viability (reversal) ([6]; H69AR cells + 2 uM doxorubicin) | viability [6, 16] [%] | viability [6, 17] [%] | inhibition [7] | inhibition [8] | growth inhibition [9] | growth inhibition [10] | viability increase [11] | viability [12] | inhibition [13] | RAM network inhibition [14] | viability [15]
1 | Fc1ccc(-c2ccc(-c3nn4c(-c5ccco5)nnc4s3)o2)cc1 | 76 | 63% (inactive) | 76% (inactive) | 77.8% (inactive) | 79.7% (inactive) | 5.16% (inactive) | 74.5 | 79.7 | -4.32% (inactive) | 4.92% (inactive) | 2.35% (inactive) | 60.4% (active) | -3.88% (inactive) | 97.1% (inactive) | 1.25% (inactive) | 2.34% (inactive) | 
2 | CCOC(=O)c1cc2c(=O)n3ccccc3nc2n(CCCOC)c1=NC(C)=O | 90 | 94.5% (inactive) | 90% (inactive) | 109% (inactive) | 94.2% (inactive) | 26.5% (inactive) | 67.7 | 94.2 | -5.48% (inactive) | -0.48% (inactive) | -6.91% (inactive) | -0.22% (inactive) | -4.92% (inactive) |  | 1.38% (inactive) | 6.83% (inactive) | 100% (inactive)
3 | COCc1nnc(NC(=O)c2ccc(S(=O)(=O)N(C)c3ccccc3)cc2)o1 | 85 | 107% (inactive) | 85% (inactive) | 66.6% (inactive) | 43.7% (active) | -18.5% (inactive) | 62.2 | 43.7 | -3.87% (inactive) | -2.17% (inactive) | 3.04% (inactive) | 9.5% (inactive) | -5.06% (inactive) | 29.7% (inactive) | 0.19% (inactive) | 4.65% (inactive) | 
4 | COc1ccc(C2C(C(=O)N3CCCC3)c3cc(OC)c(OC)cc3C(=O)N2C)cc1 (stereo not given) | 88.5 | 85.5% (inactive) | 88.5% (inactive) | 94.3% (inactive) | 102% (inactive) | 0.95% (inactive) | 101 | 102 | -7.95% (inactive) | -0.63% (inactive) | -8.59% (inactive) | -0.445% (inactive) | -1.15% (inactive) |  | 0.655% (inactive) | 5.28% (inactive) | 92.8% (inactive)
5 | O=C(Nc1nncs1)c1ccccc1NS(=O)(=O)c1cccs1 | 99 | 110% (inactive) | 99% (inactive) | 95.3% (inactive) | 90.2% (inactive) | -3.62% (inactive) | 93.8 | 90.2 | -4.86% (inactive) | -11.2% (inactive) | -20.1% (inactive) | -10.1% (inactive) | -1.16% (inactive) | 102% (inactive) | 2.67% (inactive) | 4.37% (inactive) | 
6 | CCOC(=O)CCCOC(=O)c1ccc(S(=O)(=O)N(C)C)cc1 | 95 | 84.5% (inactive) | 95% (inactive) | 88.7% (inactive) | 100% (inactive) | 1.72% (inactive) | 98.7 | 100 | -6.49% (inactive) | 2.79% (inactive) | -13.7% (inactive) | -2.25% (inactive) | -2% (inactive) |  | 1.5% (inactive) | 4.96% (inactive) | 89.6% (inactive)
7 | O=C(OCC(=O)c1ccc[nH]1)c1ccc(S(=O)(=O)N2CCCCC2)cc1 | 94 | 98% (inactive) | 94% (inactive) | 90.9% (inactive) | 97.8% (inactive) | 16.8% (inactive) | 81 | 97.8 | -3.64% (inactive) | -6.17% (inactive) | -15.2% (inactive) | -4.03% (inactive) | -0.59% (inactive) | 99.8% (inactive) | 3.25% (inactive) | 3.17% (inactive) | 
8 | CC(=O)NCC(=O)N(Cc1ccco1)C1(C(=O)NC2CCCCC2)CCCCC1 | 140 | 93% (inactive) | 140% (inactive) | 103% (inactive) | 90.9% (inactive) | 2.67% (inactive) | 88.3 | 90.9 | -9.59% (inactive) | 2.7% (inactive) | -7.64% (inactive) | 2.32% (inactive) | -5.15% (inactive) |  | 2.22% (inactive) | -0.72% (inactive) | 90% (inactive)
9 | Cc1ccc(C(C(=O)NC2CCCCC2)N2CCOCC2)cc1 (stereo not given) | 95 | 100% (inactive) | 95% (inactive) | 106% (inactive) | 95.8% (inactive) | 4.12% (inactive) | 91.7 | 95.8 | -5.89% (inactive) | -4.13% (inactive) | -9.79% (inactive) | -10.3% (inactive) | -2% (inactive) |  | 1.07% (inactive) | 7.79% (inactive) | 89.3% (inactive)
10 | c1ccc(-c2nnc(CSc3nncs3)o2)cc1 | 104 | 86.5% (inactive) | 104% (inactive) | 88.4% (inactive) | 106% (inactive) | 13.6% (inactive) | 92.9 | 106 | -3.95% (inactive) | -4.67% (inactive) | -16% (inactive) | 8.37% (inactive) | -0.84% (inactive) | 106% (inactive) | 1.01% (inactive) | 5.21% (inactive) | 
11 | CCOC(=O)c1cc2c(=O)n3ccccc3nc2n(CC(C)C)c1=NC(=O)c1ccco1 | 84.5 | 83% (inactive) | 84.5% (inactive) | 70.4% (inactive) | 7.19% (active) | 4.44% (inactive) | 2.75 | 7.19 | -2.47% (inactive) | -3.33% (inactive) | 1.45% (inactive) | 4.24% (inactive) | -7.74% (inactive) |  | 0.955% (inactive) | 5.64% (inactive) | 37.7% (inactive)
12 | O=C(CSC1=NCCS1)NCc1ccco1 | 84 | 108% (inactive) | 84% (inactive) | 80.6% (inactive) | 90.1% (inactive) | 1.28% (inactive) | 88.8 | 90.1 | -0.54% (inactive) | 26.5% (inactive) | 6.88% (inactive) | 47.7% (active) | -3.56% (inactive) |  | 2.73% (inactive) | 3.89% (inactive) | 100% (inactive)
13 | Cc1ccc2oc(=O)c3cnn(CC(=O)N4CCCCC4C)c3c2c1 (stereo not given) | 91.5 | 108% (inactive) | 91.5% (inactive) | 103% (inactive) | 89.2% (inactive) |  |  |  | -0.27% (inactive) | 2.62% (inactive) | -9.82% (inactive) | -6.86% (inactive) | -3.34% (inactive) | 84.1% (inactive) | 3.4% (inactive) | 0.87% (inactive) | 87.1% (inactive)
14 | Cc1ccc(C(=O)CSc2n[nH]c(-c3ccco3)n2)cc1C | 106 | 104% (inactive) | 106% (inactive) | 99.2% (inactive) | 101% (inactive) | -3.95% (inactive) | 105 | 101 | -4.68% (inactive) | -4.67% (inactive) | -13.8% (inactive) | 3.79% (inactive) |  | 101% (inactive) | 0.765% (inactive) | 0.94% (inactive) | 107% (inactive)
15 | COc1cccc(-c2nc(CS(=O)(=O)CC(=O)Nc3cc(C)ccc3C)c(C)o2)c1 | 76 | 86.5% (inactive) | 76% (inactive) | 70.7% (inactive) |  | 15.3% (inactive) | 50.8 | 66.1 | -1.73% (inactive) | -4.1% (inactive) | -3.37% (inactive) | -3.22% (inactive) | -1.75% (inactive) | 98.4% (inactive) | 3.55% (inactive) | 0.99% (inactive) | 91.4% (inactive)
16 | Cc1noc(/C=C/N(C)C)c1S(=O)(=O)N1CCCC(C(=O)NC2CCCCC2)C1 (stereo not given) | 99 | 99.5% (inactive) | 99% (inactive) | 75.7% (inactive) | 88.6% (inactive) | -16.5% (inactive) | 105 | 88.6 | -3.07% (inactive) | -3.5% (inactive) | 2.12% (inactive) | -9.03% (inactive) |  | 93% (inactive) | 0.78% (inactive) | 5.71% (inactive) | 88.4% (inactive)
17 | CNC(=O)c1ccsc1NC(=O)CN1C(=O)CCC1=O | 90 | 94% (inactive) | 90% (inactive) | 96.8% (inactive) |  | -22.5% (inactive) | 80.5 | 58 | -3.47% (inactive) | -0.67% (inactive) | -11.5% (inactive) | 0.46% (inactive) | -6.24% (inactive) | 104% (inactive) | 1.65% (inactive) | 1.73% (inactive) | 98.9% (inactive)
18 | CCOC(=O)c1cc2c(=O)n3ccccc3nc2n(CC2CCCO2)c1=NC(C)=O (stereo not given) | 99 | 95.5% (inactive) | 99% (inactive) | 102% (inactive) | 81.1% (inactive) |  |  |  | -6.71% (inactive) | -2.22% (inactive) | -22.2% (inactive) | -17.4% (inactive) | 0.08% (inactive) | 97.6% (inactive) | 0.525% (inactive) | 3.93% (inactive) | 93.8% (inactive)
19 | CCOc1ccccc1C1CC(c2ccc(Br)cc2)Nc2nc(N)nn21 (stereo not given) | 91.5 | 102% (inactive) | 91.5% (inactive) | 63.3% (inactive) | 25.7% (active) | -45.9% (inactive) | 71.6 | 25.7 | -2.13% (inactive) | 0.16% (inactive) | 9.24% (inactive) |  | -2.25% (inactive) | 69.3% (inactive) | 2.62% (inactive) | 4.4% (inactive) | 73.2% (inactive)
20 | Cn1c(SCC(=O)c2cc3ccccc3o2)nnc1-c1ccccc1 | 96.5 | 97.5% (inactive) | 96.5% (inactive) | 105% (inactive) | 84.3% (inactive) | 3.21% (inactive) | 81.1 | 84.3 | -6% (inactive) | 13.3% (inactive) | 10.3% (inactive) |  | -3.83% (inactive) | 97.9% (inactive) | 1.88% (inactive) | 6.5% (inactive) | 96.8% (inactive)
21 | O=c1[nH]c2ccc(Br)cc2c(-c2ccccc2)c1N1CCOCC1 | 91 | 111% (inactive) | 91% (inactive) | 60.1% (inactive) | 75.7% (inactive) |  |  |  | 0% (inactive) | 2% (inactive) | -12.5% (inactive) | -15.8% (inactive) | -3.63% (inactive) | 92.7% (inactive) | 1.29% (inactive) | 0% (inactive) | 75.2% (inactive)
